NPC1 promoter act = NPC1 promoter activation | Huh7 NPC1 promoter luciferase reporter, 24 h | Potency, µM (highest dose often 9.22 µM), for the others: at the top dose activation, most hits filed as activators | 320,000 tested, 2.4% active | AID 485313; note: % of control where 0% means no effect; nearly all actives have a fitted effect of over 60% in size
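Stably transfected Huh7 (NPC1 promoter→luciferase), 1500 cells/well in Opti-MEM + 10% FBS, 2 h settle, then compound 24 h at 37 °C. Luminescence after 10 min with Amplite reagent.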
FLuc counter = firefly luciferase modulation, counter-screen for miR-21 project. purified FLuc, Km substrates, luminescence inhibition. Potency, µM (series often up to 57.5 µM), inactives show at the highest dose activity change, negative = inhibition, usual class: inhibitors. 360,000 tested, 6.9% active. AID 588342;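 note: plate controls were vehicle for no effect and reference inhibitor for full effect; nearly all actives have a fitted effect of over 55% in size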
Target sequence (P08659 whole entry, looked up): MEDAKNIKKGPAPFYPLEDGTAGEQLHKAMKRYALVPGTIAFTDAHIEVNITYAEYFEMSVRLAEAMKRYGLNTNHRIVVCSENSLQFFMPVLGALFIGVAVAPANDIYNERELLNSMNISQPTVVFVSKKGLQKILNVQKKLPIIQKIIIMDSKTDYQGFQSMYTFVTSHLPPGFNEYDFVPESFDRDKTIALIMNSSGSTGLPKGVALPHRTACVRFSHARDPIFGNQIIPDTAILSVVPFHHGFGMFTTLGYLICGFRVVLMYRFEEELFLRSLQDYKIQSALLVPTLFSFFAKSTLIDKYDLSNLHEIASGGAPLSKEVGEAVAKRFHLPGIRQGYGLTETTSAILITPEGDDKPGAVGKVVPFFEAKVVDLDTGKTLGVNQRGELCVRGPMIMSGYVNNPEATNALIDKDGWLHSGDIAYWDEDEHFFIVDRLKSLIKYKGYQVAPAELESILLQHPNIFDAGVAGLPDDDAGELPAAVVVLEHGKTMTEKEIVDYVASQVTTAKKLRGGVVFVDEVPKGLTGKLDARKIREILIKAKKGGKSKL
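Purified P. pyralis luciferase, 10 nM final, with Km-level 10 uM D-luciferin and 10 uM ATP in 50 mM Tris acetate pH 7.5, 10 mM Mg acetate, 0.01% Tween-20, 0.05% BSA; 6-point qHTS titration about 60 µM downward; luminescence read.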
SMN2 splice enh = increases expression of the SMN2 splice variant. HEK293 SMN2-luciferase splicing reporter, luminescence, 30-36 h. Potency, µM (top dose mostly 46.1 µM), inactives show at the highest dose activity change, positive = activation, hits mostly activators. 210,000 tested, 2.8% active. AID 1458; note: % of control where 0% means no effect; nearly all actives have a fitted effect of over 55% in size
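qHTS luciferase splicing reporter: luminescence rises when SMN2 exon 7 is included in transfected HEK293 cells. Compound exposure lasted 30-36 h at 37C, with 4.5 mM final sodium butyrate as control, followed by a ONE-Glo read.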
Rab9 prom act = Rab9 promoter activation | 320,000 tested, 2.8% active | Potency, µM (top dose mostly 9.22 µM), for the others: top-dose activation, negative = inhibition, hits mostly activators | Huh7 Rab9 promoter-luciferase reporter, luminescence, 24 h; note: % of control where 0% means no effect; nearly all actives have a fitted effect of over 60% in size
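Steps: seed 1500 Huh7 Rab9-luc cells per well, rest 2 h at 37 °C; add compound in DMSO; incubate 24 h; add luciferase reagent, 10 min ambient; read luminescence.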
KinaseGlo FLuc = counter-screen: inhibitors of Kinase-Glo firefly luciferase; Q27757; Kinase-Glo luciferase, ATP luminescence, 8 min; Potency, µM (highest dose often 38.3 µM), for inactives: at the highest dose activity change, negative = inhibition, actives largely listed as inhibitors; 200,000 tested, 0.28% active; note: % is set by controls: 0 for no effect and ±100 for the full control effect; nearly all actives have a fitted effect of over 60% in size
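Light output from Kinase-Glo luciferase with luciferin and 10 uM ATP in 50 mM imidazole pH 7.2, KCl, MgCl2, Tween 20, BSA; compound pin-delivered, 8-min ambient incubation, then luminescence read.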
ELG1 genotox = genotoxicity induction in ELG1-luciferase HEK293T cells. HEK293T ELG1-luciferase reporter, luminescence, 16 h. Potency, µM (titrated, usually from 46 µM), for the others: at the top dose activity change, positive = activation, most hits filed as activators. 330,000 tested, 1.3% active. AID 504466; note: % of control where 0% means no effect; nearly all actives have a fitted effect of over 60% in size
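16 hr compound incubation (37 °C, 5% CO2) of HEK293T cells carrying luciferase-tagged ELG1; luciferase then measured by ONE-Glo luminescence after 30 min at RT.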
* hit, by the source's call; ? = inconclusive; · = no result given. In the library only some 7.5% were active in any assay of this set; here they are far more common. Calls come from the whole dose curve; as a rule, active = well fitted curve in the direction sought with a large enough effect; inconclusive = small, poorly fitted or top-dose-only effect, or another doubt; inactive = no such curve, though single readings can be large; an effect the other way counts as inactive or inconclusive. Potency is the fitted concentration of half-maximal effect.

SMILES | NPC1 promoter act | FLuc counter | SMN2 splice enh | Rab9 prom act | KinaseGlo FLuc | ELG1 genotox
COc1ccc(-c2cc(C(=O)O)n(Cc3ccccc3)n2)cc1 | · | ? | -8.9% | · | · | ·
COCCNC(=O)CCCn1c(SCc2ccccc2C)nc2c(sc3ccccc32)c1=O | · | 2.4% | ? | · | · | ·
COc1ccc2cc(-c3cn4c(n3)sc3cc(F)ccc34)c(=O)oc2c1 | · | 9.53µM* | · | · | · | ·
C=CCn1c(NCc2ccc(N(C)C)cc2)nc2ccccc21 | 17.9% | 23.9µM* | 29.7% | 13.0% | 1.8% | 5.4%
COc1ccc(-c2nnc(SCC(=O)N3CCOCC3)o2)cc1 | ? | 21.3µM* | 14.1µM* | 4.47µM* | 4.4% | 20.6µM*
CC(=O)N1CCc2cc(CNS(=O)(=O)c3ccc(F)cc3)ccc21 | · | -1.5% | · | · | · | ·
CC(C)c1ccc(C(O)Cc2nc3ccccc3n2C)cc1 (stereo not drawn) | ? | 9.53µM* | · | 3.98µM* | · | ?
O=C(Nc1cccc(C(=O)O)c1)/C(=C\C=C\c1ccccc1)NC(=O)c1ccccc1 | -0.9% | 13.5µM* | 0.7% | -3.8% | -2.9% | -1.8%
CCOc1ccc(C2=NNC(c3cccs3)=Nc3ccc(OC)cc32)cc1 | -4.2% | 21.3µM* | 4.1% | -1.4% | -6.6% | -3.0%
O=C(N/N=C/c1ccco1)c1cccc(NC(=O)c2cccc(Cl)c2)c1 | 8.1% | ? | · | 17.9% | · | -1.6%
O=C(NC1CCCCC1)C1COc2ccccc2O1 (stereo not drawn) | 0.5% | 1.8% | · | 3.3% | · | 3.7%
COc1cccc(NC(=O)NCc2ccccc2F)c1 | 21.6% | 16.9µM* | 27.6% | ? | -3.5% | ?
COc1cc(/C=N/Nc2ccc(F)cc2F)cc(OC)c1O | 2.0% | 16.9µM* | -10.2% | 2.0% | -1.7% | 10.5%
O=C(Nc1cccnc1)C1COc2ccccc2O1 (stereo not drawn) | 0.1% | -2.6% | -4.9% | -2.7% | -6.8% | 1.3%
CC(=O)N1c2ccc(S(=O)(=O)NCC3CCC(C(=O)Nc4cc(C)ccc4C)CC3)cc2CC1C (stereo not drawn) | · | -2.9% | · | · | · | ·
Oc1c(Cl)cc(Cl)cc1CNc1nc2ccccc2[nH]1 | -4.5% | ? | · | -3.9% | · | -3.7%
Cc1ccc(Cl)cc1NS(=O)(=O)c1ccc2oc(=O)c3ncn(C)c3c2c1 | · | -11.7% | · | · | · | ·
COc1ccc2ccccc2c1/C=N/NC(=O)c1ccc(C)nc1 | 1.7% | 21.3µM* | · | 3.7% | · | 0.5%
Cc1ccc2c(=O)cc(C(=O)Nc3sc4c(c3C(=O)NCC3CCCO3)CCCC4)oc2c1C (stereo not drawn) | · | 1.1% | -7.9% | · | · | ·
COc1ccc(CCNC(=O)c2cc(-c3ccccc3)on2)cc1OC | 1.1% | -0.4% | -10.8% | 13.0% | 4.4% | 5.1%
COC(=O)c1sccc1NC(=O)Nc1ccc(F)cc1F | -3.3% | 21.3µM* | · | 1.9% | · | 4.1%
COc1cccc(CNC(=O)c2ccc3nc(-c4ccc(F)cc4)c(-c4ccc(F)cc4)nc3c2)c1 | · | -16.7% | · | · | · | ·
CCCCn1nnc(NC(=O)c2ccc(-c3cccc(Cl)c3)o2)n1 | 14.0% | ? | -9.9% | 10.9% | -1.7% | 0.1%
CCOC(=O)N1CCc2c(sc3c2c(=O)n(-c2ccc(CC)cc2)c(=O)n3CC(=O)Nc2ccc(C)cc2)C1 | · | -0.3% | -5.1% | · | · | ·
Cc1ccc2nc(NC(=O)CSCC(=O)Nc3cc(C)on3)sc2c1 | ? | ? | · | 2.51µM* | · | ?
O=C(c1cccc(COc2cccc3ccccc23)c1)N1CCCC1 | ? | 16.9µM* | 22.4µM* | 2.51µM* | 4.1% | 14.7%
O=C(c1cc(-c2cccs2)on1)N1CCCc2ccccc21 | 13.8% | 16.9µM* | 21.5% | 22.5% | -1.3% | ?
Nc1nc(Nc2ccccc2F)nc(N2CCCC2)c1[N+](=O)[O-] | 0.5% | 16.9µM* | · | ? | · | ?

High-throughput results as filed in PubChem.
